This is one part of a sample in which hits are shown more often than they occur.
Pf Dd2 growth = Plasmodium falciparum Dd2 growth inhibition; P. falciparum Dd2 growth, SYBR Green, 72 h; Potency, µM (titrated, usually from 28.9 µM), for the others: top-dose activity, negative = inhibition, hits mostly inhibitors; hit rate 4.3% among 120,000; AID 1347417; active = well fitted inhibition curve with a large enough effect;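 note: plate controls were DMSO vehicle for no effect and reference drug for full effect; nearly all actives have a fitted effect of over 65% in size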
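Readout: SYBR Green fluorescence, 485 nm excitation, 535 nm emission, after ~16 h lysis at 37C. Before that, Dd2-infected red cells (2.5% hematocrit) grew 72 h with compound, 29 uM top final concentration.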
* marks the source's active call; other numbers are inactive results; i = inactive; ! = not confirmed by another sample; [ ] = another dose, or the depositor's remark. Potency is the fitted concentration of half-maximal effect.

SMILES	Pf Dd2 growth
Cc1ccc(F)cc1S(=O)(=O)N1CCn2c(n[nH]c2=O)C1	1%
CCNCc1ccc(-c2ccccc2)o1	-27%
COC(=O)c1ccccc1NC(=O)c1sc2nc(C)cc(C)c2c1NC(=O)c1ccccc1OC	33%
CCC(C)NC(=O)CCN(CCCOC)C(=O)c1cc(C)oc1C (centres undefined)	-16%
Cc1noc(C2CC3(CCN(C(=O)Cc4c[nH]c5ccccc45)CC3)CN2C)n1 (centres undefined)	-12%
COc1cc(NC(=O)CSc2nc(-c3ccc(C(C)C)cc3)no2)cc(OC)c1	0.71µM*
CC(=O)N1Cc2ccccc2OC2(CCN([S+](C)(=O)[O-])CC2)C1	11%
COc1ccc(-c2cc(N3CCC(NC(=O)c4cc(F)ccc4Cl)CC3)n[nH]2)cc1	-11%
CN1C(=O)CO[C@H]2CN(Cc3c[nH]c4ccccc34)C[C@H]21	i
Cc1ccc(CNC(=O)c2ccc3c(c2)N(Cc2ccccc2F)C(=O)c2ccccc2S3(=O)=O)cc1	i
C=CCN(C)C(=O)C[C@@H]1c2nc(NC(=O)c3cccs3)sc2C[C@@H]2[C@](C)(CO)[C@H](O)CC[C@]21C	11µM*
COc1ccc(Nc2oc(-c3ccc(COc4ccccc4)o3)nc2C#N)cc1	-5%
CC(C)OCCCN1C(=O)c2[nH]nc(-c3ccccc3O)c2C1c1ccccc1F (centres undefined)	11µM*
Cc1cc(Cn2cc3c4c(cccc42)[C@H](CC(C)C)N[C@H](C(=O)NCc2cncn2C)C3)no1	11µM*
CCOc1ccc(C(=O)Nc2ccc3c(c2)OCCO3)cc1Br	12%
CN(C)C(=O)N1CCCN(c2nc3ncccc3o2)CC1	4%[44.1 µM]
O=C(NC1CC(=O)N(CCc2ccc(F)cc2)C1)C1CCCCC1 (centres undefined)	6%
COC[C@@H]1CN(C(=O)c2cccn2C)C[C@H]1c1nc(C2CC2)no1	-24%
COc1cc(C(=O)N2CCN(CCc3ccncc3)CC2)cc(OC)c1OC	14%
Cc1cccc(OCC(=O)NCc2nnc3ccc(-c4ccc(F)cc4)nn23)c1	-22%
COc1ccccc1CC(=O)NC1CCN(c2cnn(C)c(=O)c2)CC1	19%
NC(=O)c1noc(CN2CC[C@@H]3[C@@H](CCC(=O)N3CCc3ccccc3)C2)n1	-7%
O=C(COc1ccccc1Cl)Nc1ccc2nc(SCC(=O)N3CCOCC3)sc2c1	-4%
COc1ccc2cc1Nc1ccc(cc1)C[C@H](NCC1CC1)C(=O)N(C)[C@@H](C(=O)Nc1ccccc1)C2	4µM*
COC(=O)c1ccccc1NC(=O)Cn1c(=O)nc(-c2ccccc2)c2cc(Cl)ccc21	-3%
SMILES	Pf Dd2 growth
Cc1cc2cc(-c3c(C)noc3C)nc(NC3CCN(C)CC3)c2o1	10µM*
CN(Cc1cccc(C(F)(F)F)c1)S(=O)(=O)c1cccs1	11%[44.1 µM]
COCCN1C(=O)CS(=O)(=O)C12CCN(C(=O)c1cccc(OC)c1C)CC2	i
O=C([C@@H]1C[C@H](Oc2ccccc2)CN1C(=O)CC1CCCC1)N1CCCC1	i
Cc1ccc(S(=O)(=O)c2nc(-c3ccccc3)oc2N2CCN(c3ccccc3)CC2)cc1	40%
Cc1cnc(-c2ccccc2)n1C1CCCNC1 (centres undefined)	6.3µM*
Cc1cc(C(F)(F)F)n2ncc(C(=O)N3C[C@@H](C)[C@](O)(C4CCC4)C3)c2n1	14µM*
Cc1cc(-c2nc3ncccc3[nH]2)c(C)[nH]1	28µM*!
CCOC(=O)c1ccc(NC(=O)Cn2nc3c(cc2=O)CCCCC3)cc1	-9%
COc1ccc(C2Cn3nnc(-c4noc(C5(c6ccccc6)CC5)n4)c3CO2)cc1 (centres undefined)	-5%
COC(=O)c1cc(NC(=O)c2ccc3c(c2)N(Cc2cccc(Cl)c2)C(=O)c2ccccc2S3=O)cc(C(=O)OC)c1 (centres undefined)	3.2µM*
Cc1nn(C)c(C)c1CCN(C)C(=O)C1Cn2cccc2C(=O)N1C (centres undefined)	-22%
CCOC(=O)c1ccc(OCC2c3cc(OC)c(OC)cc3CCN2C(=O)c2ccc(S(=O)(=O)N3CCCC3)cc2)cc1 (centres undefined)	11µM*
CC1CCC(NC(=O)CN2C(=O)NC3(CCCCC3)C2=O)CC1 (centres undefined)	22%
O=C(Cc1ccc(N(Cc2ccc(F)cc2)C(=O)c2ccco2)cc1)NCCc1ccccc1	-3%
CCOc1ccccc1C(=O)Nc1ccc2nc(N(CC)CC)cc(C)c2c1	-7%
O=C(N[C@H]1CCN2C(=O)c3cc(-c4ccc(Cl)cc4)ccc3NC(=O)[C@H]12)c1cccs1	-17%
O=C(CSc1nc2c([nH]c3ccccc32)c(=O)n1-c1ccc(Cl)cc1)NC1CCCCC1	13µM*
CCc1ccc2c(c1)NC(c1cccs1)=NC(c1ccc(F)cc1)=N2	-7%
COc1ccc(S(=O)(=O)N2CCCCC2)cc1C(=O)Nc1cccc(C(F)(F)F)c1	i
Cc1nc2c(c(-c3ccc(O)cc3)n1)CN(Cc1ccccc1)CC2	i
O=C(NC1CC1)c1cc(-c2ccccc2C(F)(F)F)nc2onc(C3CCCN3)c12 (centres undefined)	-28%
CC(=O)N(C)Cc1cccc(C(F)(F)F)c1	-6%[44.1 µM]
COCCN1Cc2ccc(Nc3ccc(OC)cc3)nc2C(C)(C(=O)NCC2CC2)C1 (centres undefined)	i
O=C(Nc1cnc(-c2ccc(F)cc2)nc1)c1ccco1	i
SMILES	Pf Dd2 growth
Cc1c(F)cccc1NC(=O)Nc1cccc(-c2nnc3n2CCCC3)c1	i
CC(C)OCCCNC(=O)C1CC(=O)N(c2n[nH]c3cc(Br)ccc23)C1 (centres undefined)	-11%
Cc1cnc(C)c(-c2cc(O)c3c(c2)CN(C(=O)C2CCNC2)CCO3)n1 (centres undefined)	3%
CN1C(=O)c2ccccc2Sc2ccc(NC(=O)Nc3ccccc3F)cc21	-14%
CS(=O)(=O)N1CCCC(C(=O)NCc2ccccn2)CCNC(=O)CC1 (centres undefined)	23%
CCOC(=O)C1CCN(C(=O)c2ccc3c(=O)n4nc(Nc5ccccc5)sc4nc3c2)CC1	-18%
O=C1CCN(Cc2ccncc2)CCCC(C(=O)NCc2cccnc2)CCN1 (centres undefined)	27%
CCNC(=O)O[C@@H]1CO[C@H]2[C@@H]1OC[C@@H]2n1cc(C(=O)OC)nn1	21%[44.1 µM]
CC(C)c1noc(CC2CCN(C(=O)c3ccccn3)CC2)n1	62%
Cc1ccc(NC(=O)CCSc2nc(-c3ccco3)cc(C(F)(F)F)n2)cc1F	0.79µM*
COc1ccc(OCC(=O)N(Cc2cccs2)c2ccc(OC)cc2)cc1	-20%
COCC1CN(C2CCC2)CC12CCN(C(=O)Cc1ccccc1F)CC2 (centres undefined)	5.6µM*
Cc1ccc(NC(=O)c2cc(S(=O)(=O)N3CCCC3)c[nH]2)c(C)c1	i
c1cc(-c2cc3c(ccn3Cc3ccncc3)c(N3CCOCC3)n2)c2cc[nH]c2c1	i

Screens (PubChem)
